Experimental data taken from PubChem BioAssay (Tox21).
“And” between values parts separate entries of the source, which are not always exact repeats. Equal entries are not always repeated. Inconclusive results are not listed. Some compounds were tested as several samples or in several runs, with calls that do not always agree. The source made the active and inactive calls. Unless noted, the call rests on the fitted dose curve; in most records, active means well fitted curve in the direction sought with a large enough effect in the repeat runs; inconclusive means weak or mixed curves; inactive means no such curve, though single readings can be large; an effect the other way counts as inactive or inconclusive.

Key:
[1] = A CellTox Green Cytotoxicity Assay to monitor cytotoxicity in HepG2 cells - 0 hour (AID 1224882); further: nearly all actives have a fitted effect of over 35% in size
Outline: (§1)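 Nonlytic assay: viable cells exclude the dye, so fluorescence scales with cell death. HepG2 at 600 cells/well, compounds added after 5 h, signal read across 40 h.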

[2] = qHTS RealTime-Glo MT Cell Viability Assay in HepG2 cells - 16 hour (AID 1224885); further: nearly all actives have a fitted effect of over 50% in size; further: potency means the concentration at half of the fitted maximal effect
Outline: (§2)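 Luminescence read-out: viable HepG2 cells reduce a prosubstrate to a NanoLuc substrate, giving a signal proportional to live cell number. Reads taken at 0, 8, 16, 24, 32 and 40 h of compound exposure at 37 C.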

[3] = qHTS RealTime-Glo MT Cell Viability Assay in HepG2 cells - 0 hour (AID 1224889); further: nearly all actives have a fitted effect of over 50% in size
Outline: as §2

[4] = A CellTox Green Cytotoxicity Assay to monitor cytotoxicity in HepG2 cells - 8 hour (AID 1224890); further: nearly all actives have a fitted effect of over 45% in size; further: potency means the concentration at half of the fitted maximal effect
Outline: as §1

[5] = qHTS assay to identify small molecule antagonists of the estrogen receptor alpha (ER-alpha) signaling pathway using the BG1 cell line in the presence of 0.1 nM 17-beta-estradiol - cell viability counter screen (AID 1259241); further: nearly all actives have a fitted effect of over 40% in size; further: potency means the concentration at half of the fitted maximal effect
Outline: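 VM7Luc4E2 cells (endogenous ER-alpha, 4×ERE-luciferase), hormone-starved 5 days in charcoal-stripped FBS, were treated with compounds plus 0.1 nM 17beta-estradiol for 22 hr at 37C; viability read in same wells as CellTiter-Fluor live-cell protease fluorescence.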

[6] = qHTS assay to identify small molecule antagonists of the androgen receptor (AR) signaling pathway using the MDA cell line in the presence of 0.5 nM R1881 - cell viability counter screen (AID 1259242); further: nearly all actives have a fitted effect of over 45% in size; further: potency means the concentration at half of the fitted maximal effect
Outline: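 R1881 at 0.5 nM final stimulated MDA-kb2 cells during 16 hr compound treatment at 37C. Cytotoxicity read: CellTiter-Fluor fluorescence after 30 min.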

[7] = target: Androgen receptor (Homo sapiens) (UniProt P10275); assay: qHTS assay to identify small molecule antagonists of the androgen receptor (AR) signaling pathway using the MDA cell line in the presence of 0.5 nM R1881 (AID 1259243); further: nearly all actives have a fitted effect of over 50% in size; further: potency means the concentration at half of the fitted maximal effect
Chain of Androgen receptor (Homo sapiens) (P10275 whole entry, looked up): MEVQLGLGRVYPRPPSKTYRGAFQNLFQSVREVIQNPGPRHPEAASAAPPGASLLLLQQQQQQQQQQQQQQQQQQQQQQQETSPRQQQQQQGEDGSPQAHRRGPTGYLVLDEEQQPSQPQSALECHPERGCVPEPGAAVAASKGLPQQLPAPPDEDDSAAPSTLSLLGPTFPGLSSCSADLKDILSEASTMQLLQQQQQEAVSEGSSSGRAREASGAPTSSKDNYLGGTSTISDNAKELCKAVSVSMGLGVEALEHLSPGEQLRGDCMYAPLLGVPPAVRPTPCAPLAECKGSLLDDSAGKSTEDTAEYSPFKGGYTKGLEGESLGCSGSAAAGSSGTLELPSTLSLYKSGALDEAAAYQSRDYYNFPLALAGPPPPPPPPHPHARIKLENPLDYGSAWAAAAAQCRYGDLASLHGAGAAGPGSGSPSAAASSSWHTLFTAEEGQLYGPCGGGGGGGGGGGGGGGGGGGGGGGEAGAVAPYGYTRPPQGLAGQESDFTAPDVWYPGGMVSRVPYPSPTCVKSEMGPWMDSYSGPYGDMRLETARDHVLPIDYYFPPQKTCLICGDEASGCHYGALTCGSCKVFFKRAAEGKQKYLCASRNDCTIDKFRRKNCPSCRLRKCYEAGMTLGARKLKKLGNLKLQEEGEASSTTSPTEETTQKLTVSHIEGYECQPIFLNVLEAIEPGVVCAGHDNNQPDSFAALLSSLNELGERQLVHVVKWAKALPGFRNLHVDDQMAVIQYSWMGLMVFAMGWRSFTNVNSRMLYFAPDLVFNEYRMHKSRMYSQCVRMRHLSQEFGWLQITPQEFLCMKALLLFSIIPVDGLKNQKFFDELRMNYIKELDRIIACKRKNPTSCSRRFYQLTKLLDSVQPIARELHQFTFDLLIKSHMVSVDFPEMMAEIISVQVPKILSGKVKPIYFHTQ
Outline: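 We exposed MDA-kb2 cells to compounds under 0.5 nM R1881 stimulation for 16 hr at 37C and quantified MMTV-driven luciferase by luminescence.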

[8] = qHTS assay to identify small molecule phospholipidosis (PLD) inducers (AID 1259344; active means well fitted curve in the direction sought with a large enough effect; an effect the other way counts as inactive or inconclusive)
Outline: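 HepG2 cells, 900/well, treated with compound plus LipidTOX Red for 24 h at 37 C; amiodarone positive and DMSO negative controls. Fixed with paraformaldehyde/Hoechst, then high-content imaging scored LipidTOX pit count and integrated intensity per well and per cell.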

[9] = qHTS assay to identify small molecule HDAC inhibitors (AID 1259364); further: potency means the concentration at half of the fitted maximal effect;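 further: wild-type HCT-116 cells with endogenous class I/II HDAC activity; nearly all actives have a fitted effect of over 45% in size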
Outline: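 Relative class I and II HDAC activity is taken from the luminogenic signal in HCT-116 cells, with compound exposure 2 hr and reagent development 30 min at room temperature.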

[10] = qHTS assay to identify small molecule HDAC inhibitors - cell viability counter screen (AID 1259365); further: nearly all actives have a fitted effect of over 50% in size; further: potency means the concentration at half of the fitted maximal effect
Outline: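 Wild-type HCT-116 cells were seeded at 1,500 per well, incubated overnight at 37 C, then exposed to compounds in DMSO for 2hr. Viability was read by CellTiter-Glo luminescence after 30min at room temperature.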

[11] = qHTS assay to identify small molecule agonists of the sonic hedgehog signaling (Shh) pathway - cell viability counter screen (AID 1259366); further: nearly all actives have a fitted effect of over 50% in size; further: potency means the concentration at half of the fitted maximal effect
Outline: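 NIH/3T3-derived 3T3 Gli1-Luc cells (stable Gli1-responsive firefly luciferase reporter) were seeded, rested 4 hr at 37 C/5% CO2, then exposed to compounds in DMSO for 24 hr; viability was read by CellTiter-Fluor fluorescence in the same wells.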

[12] = qHTS RealTime-Glo MT Cell Viability Assay in HEK293 cells - 24 hour (AID 1224886); further: nearly all actives have a fitted effect of over 50% in size; further: potency means the concentration at half of the fitted maximal effect
Outline: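 Nonlytic real-time viability readout: viable cells convert prosubstrate to NanoLuc substrate, giving luminescence proportional to live cell number. HEK293, 600 cells/well, compound added after 5 h, continuous culture at 37 C.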

[13] = target: Estrogen receptor (Homo sapiens) (UniProt P03372); assay: qHTS assay to identify small molecule antagonists of the estrogen receptor alpha (ER-alpha) signaling pathway using the BG1 cell line in the presence of 0.1 nM 17-beta-estradiol (AID 1259244); further: nearly all actives have a fitted effect of over 50% in size; further: potency means the concentration at half of the fitted maximal effect
Chain of Estrogen receptor (Homo sapiens) (P03372 whole entry, looked up): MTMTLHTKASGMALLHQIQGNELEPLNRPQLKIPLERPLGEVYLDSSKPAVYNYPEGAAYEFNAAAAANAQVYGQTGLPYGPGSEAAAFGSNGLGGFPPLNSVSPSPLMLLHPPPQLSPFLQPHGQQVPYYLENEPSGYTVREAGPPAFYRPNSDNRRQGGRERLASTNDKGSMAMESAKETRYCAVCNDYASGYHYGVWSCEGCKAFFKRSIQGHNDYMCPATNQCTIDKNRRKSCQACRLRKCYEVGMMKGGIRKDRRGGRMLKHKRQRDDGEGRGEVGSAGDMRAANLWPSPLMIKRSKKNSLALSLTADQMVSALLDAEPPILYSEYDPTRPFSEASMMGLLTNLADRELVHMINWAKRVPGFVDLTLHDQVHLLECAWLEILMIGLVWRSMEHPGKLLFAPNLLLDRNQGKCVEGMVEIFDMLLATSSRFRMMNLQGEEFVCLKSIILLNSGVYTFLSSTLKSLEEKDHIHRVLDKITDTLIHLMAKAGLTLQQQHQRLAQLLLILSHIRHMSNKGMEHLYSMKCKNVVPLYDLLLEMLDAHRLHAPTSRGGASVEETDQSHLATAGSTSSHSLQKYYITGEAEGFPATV
Outline: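 VM7Luc4E2; 4xERE-luciferase; 0.1 nM E2 final; 22 h co-incubation, 37C; ONE-Glo luminescence after 30 min at room temperature.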

[14] = qHTS assay to identify small molecule agonists of the sonic hedgehog signaling (Shh) pathway (AID 1259368; calls by dose curve; further: series mostly up to about 92 µM; nearly all actives have a fitted effect of over 15% in size)
Outline: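 Mouse fibroblast (NIH/3T3) reporter cells with stably integrated Gli1-Luc were treated 24 hr with compound; firefly luciferase luminescence served as the read-out.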

[15] = A CellTox Green Cytotoxicity Assay to monitor cytotoxicity in HepG2 cells - 32 hour (AID 1224883); further: nearly all actives have a fitted effect of over 50% in size; further: potency means the concentration at half of the fitted maximal effect
Outline: as §1

[16] = qHTS RealTime-Glo MT Cell Viability Assay in HEK293 cells - 8 hour (AID 1224887); further: nearly all actives have a fitted effect of over 50% in size; further: potency means the concentration at half of the fitted maximal effect
Outline: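 Tox21 screen in HEK293 using RealTime-Glo MT chemistry, with cells and reagent co-dispensed. Luminescence proportional to viable cell number was captured at intervals during 40 h compound exposure at 37 C.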

[17] = qHTS assay to identify small molecule antagonists of the sonic hedgehog signaling (Shh) pathway - cell viability counter screen (AID 1259367); further: nearly all actives have a fitted effect of over 55% in size; further: potency means the concentration at half of the fitted maximal effect
Outline: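 NIH/3T3-derived Gli1-Luc reporter cells, 2,000/well, plated 4 hr before compound addition, then stimulated with conditioned medium for 24 hr at 37C. Viability measured in the same wells by CellTiter-Fluor fluorescence, reagent added at 23 hr for 1 hr.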

[18] = A CellTox Green Cytotoxicity Assay to monitor cytotoxicity in HEK293 cells - 16 hour (AID 1224888); further: nearly all actives have a fitted effect of over 35% in size; further: potency means the concentration at half of the fitted maximal effect
Outline: (§3)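 Seeding of HEK293 cells together with cytotoxicity dye preceded a 5 h incubation at 37 C/5% CO2. Test compounds in DMSO were then added and fluorescence monitored across 40 h.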

[19] = A CellTox Green Cytotoxicity Assay to monitor cytotoxicity in HEK293 cells - 8 hour (AID 1224884); further: nearly all actives have a fitted effect of over 35% in size; further: potency means the concentration at half of the fitted maximal effect
Outline: as §3

Measured: Potency

OCc1c[nH]c2ccccc12
inactive: [1] | [2] | [3] | [4] | [5] | [6] | [8] | [9] | [10] | [11]
active: [7] 17.2 µM

O=C1Cc2cc(CCN3CCN(c4nsc5ccccc45)CC3)c(Cl)cc2N1
active: [12] 23.9 µM
inactive: [1] | [3] | [4] | [5] | [13] | [8] | [9] | [10] | [14]

CCCCCCCCCCCCCCCC(=O)OC[C@H](O)[C@H]1OC(=O)C(O)=C1O
not listed: [18] | [19]
inactive: all other assays above

O=[N+]([O-])c1cc(Cl)c(Cl)c(Cl)c1Cl
inactive: [1] | [2] | [16] | [18] | [3] | [4] | [9] | [10] | [17] | [14]
active: [5] 68.3 µM

CCCCCCCCCCCCCCCCCC[N+](C)(C)Cc1ccccc1
active: [15] 22.1 µM | [12] 6.23 µM | [16] 24.8 µM | [18] 22.1 µM | [4] 55.5 µM | [6] 49 µM | [7] 17.4 µM | [13] 55 µM | [10] 61.7 µM | [11] 24.6 µM | [17] 30.9 µM
inactive: [1] | [9] | [14]

CC(C)(C)c1ccc(C(=O)CCCN2CCC(OC(c3ccccc3)c3ccccc3)CC2)cc1
active: [15] 21.3 µM | [2] 21.3 µM | [12] 8.49 µM | [16] 9.52 µM | [18] 21.3 µM | [4] 23.9 µM | [6] 21.1 µM | [11] 26.6 µM
inactive: [3] | [9] | [10]

CC(C)(C)C1CCC(CC2=C(O)c3ccccc3C(=O)C2=O)CC1 (stereo not given)
active: [5] 29.8 µM | [6] 10.6 µM | [7] 8.41 µM | [13] 21.1 µM
not listed: [8] | [12] | [15] | [16]
inactive: all other assays above

O=c1cc(-c2ccc(O)cc2)oc2cc(O)cc(O)c12
inactive: [1] | [16] | [18] | [3] | [5] | [6] | [10] | [14]
active: [9] 8.75 µM and 17.2 µM | [11] 61.9 µM and 38.6 µM | [17] 48.6 µM
inactive and 38.9 µM (active): [15] | [4]

O=c1[nH]sc2ccccc12
active: [15] 34.7 µM | [16] 49 µM | [4] 49 µM | [5] 61.1 µM | [13] 54.5 µM | [11] 13.7 µM | [17] 17.2 µM
inactive: [1] | [3] | [10] | [14]

C[C@H]1[C@H]2CC[C@H]3[C@@H]4CC=C5C[C@@H](N(C)C)CC[C@]5(C)[C@H]4CC[C@]23CN1C
not listed: [1] | [4] | [7] | [12] | [13]
inactive: all other assays above

O=C1CCCCCN1SSN1CCCCCC1=O
active: [11] 19.3 µM | [17] 54.5 µM
inactive: [1] | [16] | [3] | [4] | [5] | [6] | [9] | [10] | [14]

CC/C(=C(\c1ccc(O)cc1)c1ccc(OCCN(C)C)cc1)c1ccccc1
active: [15] 49.1 µM | [12] 21.9 µM | [16] 27.6 µM | [18] 55.1 µM | [7] 61.3 µM | [11] 21.7 µM | [17] 30.7 µM
inactive: [1] | [3] | [9] | [14]

O=C1c2ccccc2Cc2ccccc21
active: [11] 6.91 µM
not listed: [2] | [7] | [8] | [9] | [17] | [19]
inactive: all other assays above

O=C(Oc1ccccc1)c1ccccc1C(=O)Oc1ccccc1
active: [7] 54.5 µM
not listed: [2] | [3] | [8] | [11] | [12] | [13] | [19]
inactive: all other assays above

Cc1cccc2c1cc1ccc3cccc4ccc2c1c34
not listed: [7] | [8] | [9] | [12] | [16] | [18] | [19]
inactive: all other assays above

Nc1c(Cl)cc(Cl)cc1Cl
active: [19] 21.6 µM | [18] 21.6 µM
not listed: [7] | [8] | [11] | [13] | [14] | [15] | [16]
inactive: all other assays above

CCc1cc(Cc2cc(CC)cc(C(C)(C)C)c2O)c(O)c(C(C)(C)C)c1
inactive: [1] | [19] | [3] | [9] | [10] | [14]
active: [2] 49 µM | [12] 15.5 µM | [16] 13.8 µM | [7] 30.6 µM | [11] 61.1 µM | [17] 61.1 µM
